Assay outcomes (PubChem BioAssay)
In the library only some 32% were active in any assay of this set; here they are far more common.
CYP2C19 activ – human CYP2C19 activators, primary screen, biochemical, luminescence. Cytochrome P450 2C19 (Homo sapiens), P33261. recombinant CYP2C19, luciferin-H EGE luminescence; stronger effect = higher value; 0 = fully inhibited enzyme, 1 = untreated enzyme. activation factor at 5 µM. 96,000 tested, under 10 active;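 active = activation factor of at least 2 at 5 µM in the primary screen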
CYP2C9 inhib – blockers of cytochrome P450 2C9 activity – biochemical, luminescence, ADME assay, primary screen; P11712; CYP2C9 Supersomes, luciferin-H conversion; inhibition, % at 5 µM; 96,000 compounds, 20% hits;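 active = blocking of liver enzyme CYP2C9 beyond about 50% at 5 µM, limit read from the data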
Target sequence (P11712 whole entry, looked up): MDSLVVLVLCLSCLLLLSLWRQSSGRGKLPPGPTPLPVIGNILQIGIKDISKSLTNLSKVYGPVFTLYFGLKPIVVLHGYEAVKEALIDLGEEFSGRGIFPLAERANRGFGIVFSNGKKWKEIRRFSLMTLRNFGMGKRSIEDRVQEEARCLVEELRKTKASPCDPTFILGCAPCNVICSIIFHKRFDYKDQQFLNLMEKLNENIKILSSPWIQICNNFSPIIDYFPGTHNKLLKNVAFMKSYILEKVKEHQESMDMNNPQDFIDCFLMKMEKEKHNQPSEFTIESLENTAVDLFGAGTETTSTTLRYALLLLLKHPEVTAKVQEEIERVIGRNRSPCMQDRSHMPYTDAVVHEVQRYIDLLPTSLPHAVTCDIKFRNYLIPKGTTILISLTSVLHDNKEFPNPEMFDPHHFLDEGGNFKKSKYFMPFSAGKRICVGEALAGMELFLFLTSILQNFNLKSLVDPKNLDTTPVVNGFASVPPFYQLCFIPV
CYP2C19 inh – blockers of cytochrome P450 2C19 activity – biochemical, luminescence, ADME assay, primary screen; inhibition, % at 5 µM; P33261; 96,000 compounds, 21% hits; CYP2C19 Supersomes, luciferin-H EGE luminescence, 30 min;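 active = CYP2C19 inhibition above a set limit at 5 µM in the primary screen, cut at about 50% in these data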
PostGolgi ctrl – growth inhibition of yeast control strain, primary screen, counter-screen for post-Golgi transport modulator project. efflux-deficient yeast background strain, growth absorbance A615, 16 h. inhibition, % at 10 µM. 98,000 compounds, 5% hits. AID 738, 2007
PostGolgi yeast – phenotypic screen on post-Golgi transport, primary screen | 98,000 compounds, 0.9% hits | post-Golgi transport phenotypic cell assay | inhibition, % at 10 µM;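 also: yeast cells grown in 1536-well plates; yeast grown about 18 h at 30C before absorbance read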
CYP2C9 act – human CYP2C9 activators, primary screen, biochemical, luminescence; 96,000 compounds, 1.4% hits; recombinant CYP2C9, luciferin-H conversion; stronger effect = higher value; factor 1 = untreated enzyme, 0 = blocked; activation factor at 5 µM; AID 1024, 2008;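 active = activation factor of 2 or more for CYP2C9 at a 5 µM dose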
Each line names hits and unclear results; the compound was inactive in the other large screens. Rule as the data show it, unless noted: active = inhibition above about 30%; inactive = the rest.

CCOc1ccc(NC(=O)Cn2nc(-c3ccccc3Cl)n(CC)c2=S)cc1	CYP2C9 inhib 68, CYP2C19 inh 62
CCOc1ccc(C(=O)Nc2ccc3c(c2)OCCO3)cc1OC	CYP2C19 inh 69
Cc1cc(NC(=O)C2C3C(=O)N(CCC(C)C)C(C(=O)NCc4ccccc4)C34C=CC2(C)O4)no1 (stereo unspecified)	none
CCOC(=O)C1CCCN(C(=S)Nc2ccc(C)cc2C)C1 (stereo unspecified)	CYP2C19 inh 84
COc1ccc2nc(NCCCNC(=O)c3cc(OC)c(OC)c(OC)c3)c(C#N)cc2c1	PostGolgi yeast 34
CCNc1nc(CC)nc2c1oc1ccccc12	none (no result: CYP2C19 activ, CYP2C9 inhib, CYP2C19 inh, CYP2C9 act)
NC(=O)C(c1ccc(Cl)cc1)c1ccc(Sc2ccc(Cl)cc2)nn1 (stereo unspecified)	CYP2C19 inh 63
COc1ccc2c(C)cc(SCC(=O)N3CCOCC3)nc2c1	CYP2C19 inh 68
Cc1cc(C)nc(NS(=O)(=O)c2ccc(NC(=O)CCC3COc4ccccc4O3)cc2)n1 (stereo unspecified)	none
O=C(OCC(=O)N1N=C(c2ccc(Cl)cc2)CC1c1ccco1)c1ccccc1O (stereo unspecified)	CYP2C9 inhib 88
Cn1c(=O)cc(NCc2ccccc2)[nH]c1=O	PostGolgi yeast 39.9
COc1ccc(-c2cnn3c4c(c(C)nc23)CCN4C2CCCC2)cc1OC	none
CCCCCCC(=O)Nc1ccc(C(=O)N2CCCC2)cc1	none
COCCn1cc(C(=O)c2ccccc2OCC(=O)Nc2cc(C)on2)cc(C#N)c1=O	none
CCCCOC(=O)Cn1c(=O)n(CC(=O)OCCCC)c2ccccc21	CYP2C9 inhib 50
Cc1cc(Nc2ccc(N3CCC(C)CC3)cc2)n2ncnc2n1	none
O=C(Nc1nnc(-c2ccccc2Cl)o1)c1cccnc1	CYP2C9 inhib 82
COc1ccccc1N1CCN(C(=O)C2C3C=CC4(CN(Cc5ccccc5Cl)C(=O)C24)O3)CC1 (stereo unspecified)	none
Cc1c(C(N)=O)sc2ncn(CC(=O)N3CCC(C)CC3)c(=O)c12	CYP2C9 inhib 77
CCc1ccc(N(C(=O)CNC(=O)c2cccs2)C(C(=O)NC(C)(C)C)c2cc(OC)c(OC)c(OC)c2)cc1 (stereo unspecified)	none
Cc1csc2nc(=O)c3ccccc3n12	none
CCNc1nc(NCC)nc(OCCOC(=O)c2ccccc2)n1	CYP2C19 inh 50.6
C=C(C)Cn1c(NCCOC)nc2c1c(=O)[nH]c(=O)n2C	none (no result: CYP2C19 activ, CYP2C9 inhib, CYP2C19 inh, CYP2C9 act)
CCCCCCOC(=O)C(C#N)c1nc2ccccc2nc1N1CCN(CC)CC1 (stereo unspecified)	none
CCCCCn1c(=NC(=O)c2ccco2)c(C(=O)OCC)cc2c(=O)n3ccccc3nc21	PostGolgi ctrl 33
N#Cc1ccc(Oc2ccc(C(N)=O)cc2)cc1C#N	none
CC(C)(C)NCC1(CO)SC(N)=NC1=O (stereo unspecified)	none
COC(=O)c1ccccc1CON1C(=O)C(C)(C)N(OCc2ccccc2C(=O)OC)C(=O)C1(C)C	none
COc1cccc(Cn2c(-c3nonc3N)nc3ccccc32)c1	none
CCCc1nn(C)c2c1C(c1ccncc1)C(C#N)=C(N)O2 (stereo unspecified)	CYP2C9 inhib 72.4
COc1ccc(C)cc1S(=O)(=O)Nc1ccccc1C	CYP2C9 inhib 62.5, CYP2C19 inh 85.3
CC1CCN(CCOCCOc2ccc(Cl)cc2Br)CC1	none
CC(C)(C)c1ccc(OCc2ccc(C(=O)N/N=C/c3ccc([N+](=O)[O-])cc3)o2)cc1	none
CCN(CC)S(=O)(=O)c1ccc(C(=O)N2CCCCC2)cc1	CYP2C9 inhib 70
Cc1ccc(N)c(C(O)(C(F)(F)F)C(F)(F)F)c1	CYP2C9 inhib 58, CYP2C19 inh 82
COc1ccc(-c2nn3cnnc3s2)cc1OC	none
C=CCc1c(C)nc2c(C(=O)O)cnn2c1C	PostGolgi ctrl 31
O=c1c2cc(N3CCOCC3)ccc2[nH]c(=S)n1CCCN1CCN(c2ccccc2F)CC1	none
C=CCOc1ccccc1CNCc1cccnc1	none
Cc1noc(C)c1COc1ccc(C(=O)OCC(=O)NC2CCCCC2C)cc1 (stereo unspecified)	CYP2C9 inhib 59.0
Cc1cccc(C)c1NC(=O)C/C(N)=N/O	none
CCOC(=O)c1c(NC(=O)CSc2nnnn2-c2ccccc2)sc2c1CCC(C)C2 (stereo unspecified)	CYP2C9 inhib 81
CC1(C)Cc2c(sc3c2c(=N)n(Cc2ccco2)c(=O)n3CC(=O)Nc2ccc(Cl)cc2)CO1	none (no result: PostGolgi ctrl, PostGolgi yeast)
Nc1c2c(nc3ccn(-c4ccccc4)c(=O)c13)CCCCC2	none
CCOC(=O)N1CCN(CC(O)c2ccc3cc[nH]c3c2)CC1 (stereo unspecified)	CYP2C19 inh 96
CNS(=O)(=O)c1cc(C(=O)NCc2ccco2)ccc1Cl	none
N#C/C(=C(/O)C(Cl)c1ccccc1)c1nc2ccccc2s1 (stereo unspecified)	CYP2C9 inhib 77, CYP2C19 inh 58
COC(/C=C/Nc1ccc(C)cc1)=C(C#N)C#N	none
COc1ccc(C(=O)CSc2nnc(CNC(=O)c3ccc(OC)cc3)n2C)cc1	none
CC(=O)c1ccc(NC(=O)c2ccn[nH]2)cc1	CYP2C9 inhib 69.0
Cc1cc(C)cc(OCC(=O)Nc2cccc(-c3nc4ncccc4o3)c2)c1	none
O=S(=O)(NCCc1ccccc1F)c1cccc(S(=O)(=O)N2CCOCC2)c1	CYP2C9 inhib 62, CYP2C19 inh 88
CC(C)(C)c1ccc(S(=O)(=O)CC(O)CSc2nc3c(cc2C#N)CCCC3)cc1 (stereo unspecified)	CYP2C9 inhib 78
COc1ccc(C2C(C(=O)c3cccs3)=C(O)C(=O)N2c2nnc(C)s2)cc1OC (stereo unspecified)	none
O=Cc1c(-[n+]2ccccc2)nc([O-])n1-c1ccccc1	none
CCCCN(C(=O)NC(=O)Nc1c(C)cc(C)cc1C)S(C)(=O)=O	none
CCOC(=O)c1ccc2c(c1)nc(SCc1cn3ccsc3n1)n2CC	CYP2C9 inhib 52
N#Cc1cc(-c2ccccc2)cnc1Sc1ccccc1	CYP2C9 inhib 78
O=C(Nc1ccc(F)cc1)C1CCC(N2C(=O)c3ccccc3C2=O)CC1 (stereo unspecified)	CYP2C9 inhib 51, CYP2C19 inh 78
COc1ccc(CSc2nnc3n(C)c(=O)c4c5c(sc4n23)CCCC5)cc1	none (no result: PostGolgi ctrl, PostGolgi yeast)
COc1cccc(-c2nc(CS(=O)CC(=O)O)c(C)o2)c1 (stereo unspecified)	none
Cc1occc1-c1nnc(SCC(=O)Nc2ccc(F)cc2)n1Cc1ccccc1	CYP2C9 inhib 72
